Screening data from PubChem.
Rv3671c inh: Rv3671c (M. tuberculosis) protease inhibition; inhibition, % at 5.96 µM; hit rate 0.048% among 320,000; AID 2606; P9WHR9; in the data active means inhibition above about 38%;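 further: extracellular domain of Rv3671c used as enzyme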
Target sequence (P9WHR9 whole entry, looked up, the tested form may be a part): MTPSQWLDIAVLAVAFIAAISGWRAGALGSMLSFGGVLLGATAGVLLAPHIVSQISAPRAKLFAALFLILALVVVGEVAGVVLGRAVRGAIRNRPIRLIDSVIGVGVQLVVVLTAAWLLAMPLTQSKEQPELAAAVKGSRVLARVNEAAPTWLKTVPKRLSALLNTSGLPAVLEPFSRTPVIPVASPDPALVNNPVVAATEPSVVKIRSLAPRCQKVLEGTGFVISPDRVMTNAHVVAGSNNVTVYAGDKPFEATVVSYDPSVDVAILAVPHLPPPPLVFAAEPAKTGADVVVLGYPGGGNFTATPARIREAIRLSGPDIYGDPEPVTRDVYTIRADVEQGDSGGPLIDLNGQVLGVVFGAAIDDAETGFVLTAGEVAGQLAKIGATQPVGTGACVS
Mtb FBA inh: Mtb fructose-bisphosphate aldolase inhibition; P9WQA3; inhibition, % at 1 µM; AID 588726; hit rate 2.3% among 360,000; purified M. tuberculosis FBA, fluorescence read-out; in the data active means inhibition above about 27%
Mtb bLac sens: beta-lactam sensitization of Mtb H37Rv | inhibition, % at 25 µM | M. tuberculosis H37Rv growth with meropenem, percent inhibition | hit rate 0.27% among 330,000; call rule not given here;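 further: growth measured after seven days incubation then overnight dye step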
UGM FP inh: inhibitors of M. tuberculosis UDP-galactopyranose mutase; inhibition, % at 10 µM; purified UGM, fluorescence polarization probe displacement; hit rate 0.06% among 320,000; P9WIQ1; in the data active means inhibition above about 10%, passing the limit was not always enough
FadD28 binding: M. tuberculosis FadD28 bisubstrate binding inhibition | hit rate 0.22% among 360,000 | inhibition, % at 12.5 µM | AID 588549 | FadD28 bisubstrate probe binding, fluorescence polarization; in the data active means inhibition above about 8.5%, passing the limit was not always enough
GDH-TPI inh: counter-screen for M. tuberculosis FBA inhibitors: GDH-TPI coupled enzymes | GDH-TPI coupled enzyme counterscreen, NADH absorbance | inhibition, % at 4.8 µM | hit rate 1.2% among 360,000 | AID 588335; in the data active means inhibition above about 30%
Large screens that a line does not name were inactive. A selection: hits, their analogues and other compounds. The true share with any hit is near 3.7%.

COc1ccc(/C=N/Nc2ncc(C(F)(F)F)cc2Cl)cc1OC	GDH-TPI inh 41.3
COC(=O)COc1ccc2c(-c3ccc(OC)cc3)cc(=O)oc2c1	none
O=C(CN1C(=O)S/C(=C\C=C\c2ccccc2)C1=O)Nc1ccc(C(=O)O)cc1	GDH-TPI inh 57
CCN(C(=O)COC(=O)Cn1c(=O)oc2ccccc21)c1c(N)n(Cc2ccccc2)c(=O)[nH]c1=O	none (no result: Rv3671c inh, Mtb bLac sens, UGM FP inh)
Cc1ccc(C(=O)N(CC(=O)NC2CCCCC2)c2ccccc2C)s1	none
C[C@H](CO)N1C[C@H](C)[C@@H](CN(C)Cc2ccc(Cl)c(Cl)c2)Oc2c(NS(=O)(=O)c3cn(C)cn3)cccc2C1=O	none
Cc1ccc(NC(=O)CN2C(=O)N/C(=C/c3cccn3-c3ccc(C(=O)O)cc3)C2=O)cc1	FadD28 binding 18
Cc1onc(-c2c(F)cccc2Cl)c1C(=O)Nc1cc(S(=O)(=O)N2CCCCC2)ccc1O	none (no result: Rv3671c inh, Mtb bLac sens, UGM FP inh)
Cc1ccc(NC(=O)CN2C(=O)N/C(=C/c3cc(C)n(-c4ccc(C(=O)O)cc4)c3C)C2=O)cc1	FadD28 binding 52 (no result: Rv3671c inh, Mtb bLac sens, UGM FP inh)
N#Cc1ccc(-c2cn3c(n2)SCC3)cc1	Mtb FBA inh active (no result: Rv3671c inh)
C=C(C)Cn1c2ccc(NC(=O)CCc3cccnc3)cc2c(=O)n1C	Mtb FBA inh active (no result: Rv3671c inh, Mtb bLac sens, UGM FP inh)
COc1ccccc1Oc1coc2c(CN(C)C)c(O)ccc2c1=O	Mtb FBA inh 114
C=CCN(C(=O)Nc1ccc(OC)cc1)c1nnc(-c2ccncc2)s1	none
COc1cccc(CN2CC(C(=O)NCc3ccc(C)o3)CCC2=O)c1 (configuration not stated)	none (no result: Rv3671c inh, Mtb bLac sens, UGM FP inh)
COc1ccccc1-c1cc(C(F)(F)F)c(C#N)c(=O)[nH]1	Mtb FBA inh active
O=[N+]([O-])c1ccc(-c2cn3c(n2)SCC3)cc1	GDH-TPI inh 36.5
Cc1ccc(-c2c(C(=O)N/N=C/c3ccc4c(c3)OCO4)nnn2-c2nonc2N)cc1	GDH-TPI inh 42.6
Cc1c(CCC(C)C)c(=O)n2c([nH]c3ccccc32)c1C#N	none
C=CCSc1nsc(NC(=O)Nc2ccc(F)cc2)n1	none
CN(C)/C=C/C(=O)c1ccccc1	GDH-TPI inh 49.4
COc1ccc(C(=O)/C=C/N(C)C)cc1OC	GDH-TPI inh 33.6
CCCc1cnc(Nc2nc(C(N)Cc3ccc(C(F)(F)F)cc3)cs2)nc1 (configuration not stated)	none (no result: Rv3671c inh, Mtb bLac sens, UGM FP inh)
Cc1c(CNCCc2ccc(Cl)cc2)c(C(=O)O)c(C)n1-c1ccccc1	none (no result: Rv3671c inh, Mtb bLac sens, UGM FP inh, FadD28 binding)
Cc1cc(N)n2ncc(-c3ccc(Cl)cc3)c2n1	none
O=C1OCCN1C(=O)[C@H]1[C@H](c2ccc(Cl)cc2)C(c2ccccc2)=NN1c1ccccc1	none (no result: Rv3671c inh, Mtb bLac sens, UGM FP inh)
CCn1cc(CN2CCC(C(=O)Nc3ccc(Oc4cccnc4)cc3)CC2)c(C)n1	Mtb bLac sens inconclusive, FadD28 binding 13
COc1ccc(/C=N/NC(=O)c2cc(C3CC3)[nH]n2)cc1OC	none
C[C@@H]1CN([C@@H](C)CO)C(=O)c2cc(NC(=O)c3ccccc3)ccc2O[C@@H](C)CCCCO[C@@H]1CN(C)Cc1ccc(C(F)(F)F)cc1	none (no result: Rv3671c inh, Mtb bLac sens, UGM FP inh)
O=c1cc(-c2ccccc2)nc2c(-c3ccccc3)c(C(F)(F)F)[nH]n12	Mtb FBA inh active, FadD28 binding inconclusive
CCC(C(=O)N1CCN(Cc2ccc3c(c2)OCO3)CC1)n1nnc2ccccc2c1=O (configuration not stated)	none (no result: Rv3671c inh, Mtb bLac sens, UGM FP inh)
Cc1ccc2[nH]c3c(=O)n(CCN4CCOCC4)cnc3c2c1	none
COC(=O)c1nn(-c2ccc3c(c2)CCN3C(C)=O)cc1O	Mtb FBA inh 195
CCCc1cc(=O)oc2c3c(cc(OCC(=O)N[C@@H](C)C(=O)O)c12)OC(C)(C)CC3	Mtb FBA inh active
O=C(NCc1cccnc1)c1cc(C2CCCCN2S(=O)(=O)c2cccc3cccnc23)on1 (configuration not stated)	none (no result: Rv3671c inh, Mtb bLac sens, UGM FP inh)
O=C(/C=C/c1ccccc1[N+](=O)[O-])OCC(=O)N1CCN(c2ccccc2)CC1	none (no result: Rv3671c inh, Mtb bLac sens, UGM FP inh)
C=CCc1c(C)nc(C)nc1N/N=C/c1ccc(N(C)C)cc1	GDH-TPI inh 49.8
CCCCCCN1C[C@@H](n2cc(C3CC3)nn2)[C@H](O)C[C@@H]1c1ccc(OC)cc1	none (no result: Rv3671c inh, Mtb bLac sens, UGM FP inh)
COc1cc(/C=N/Nc2nc3ccccc3o2)cc(OC)c1O	GDH-TPI inh 31.2
Cc1ccccc1C1=C/C(=C(\SS/C(C(=O)c2ccc(OCC(=O)O)c(Cl)c2Cl)=C2\C=C(c3ccccc3C)SS2)C(=O)c2ccc(OCC(=O)O)c(Cl)c2Cl)SS1	FadD28 binding 73.3 (no result: Rv3671c inh, Mtb bLac sens, UGM FP inh)
COc1ccccc1-c1cc(C(=O)N/N=C/C=C/c2ccccc2[N+](=O)[O-])c2ccccc2n1	GDH-TPI inh 31
Cc1ccc2nc(C)c(C(=O)N/N=C/c3cccs3)cc2c1	none
Nc1nonc1-n1nnc(C(=O)N/N=C/c2cccs2)c1-c1ccc2c(c1)OCO2	GDH-TPI inh 38.6
CC(C)CC(N)c1csc(Nc2ccc(C(=O)NCCCO)cn2)n1 (configuration not stated)	GDH-TPI inh 33.8 (no result: Rv3671c inh, Mtb bLac sens, UGM FP inh)
COc1ccccc1-c1nc(C#N)c(NCc2ccc(F)cc2)o1	Mtb FBA inh 113
CCN(CC)CCC#CC1(O)c2ccccc2-c2ccccc21	none
Cc1cc2[nH]c(=O)c(=O)[nH]c2cc1S(=O)(=O)NC1CCCCC1C (configuration not stated)	Mtb FBA inh 31.7
Cc1c(C2(O)CCCCC2)[nH]c2ccc(C(F)(F)F)cc12	none
O=C(Nc1cccnc1)C1Cc2c(-c3ccccc3Oc3ccccc3)ccnc2O1 (configuration not stated)	none (no result: Rv3671c inh, Mtb bLac sens, UGM FP inh)
CCOC(=O)C1=C(COC(=O)CNS(=O)(=O)c2c(F)cc(F)cc2Br)NC(=O)NC1C (configuration not stated)	none (no result: Rv3671c inh, Mtb bLac sens, UGM FP inh)
CN(CC(=O)Nc1ccc(Cl)c(C(F)(F)F)c1)C(=O)c1cn2ccccc2n1	none (no result: UGM FP inh)
CCOc1cc(/C=C2/NC(=O)N(CC(=O)Nc3cccc(C)c3)C2=O)ccc1OCC(N)=O	GDH-TPI inh 38
CC(C)(C)c1ccc(C(=O)N/C(=C\c2cccc([N+](=O)[O-])c2)C(=O)Nc2cccc(C(=O)O)c2)cc1	none
CCN(CC)c1ccc2c(-c3ccc(S(=O)(=O)O)cc3S(=O)(=O)[O-])c3ccc(=[N+](CC)CC)cc-3oc2c1	Rv3671c inh active, UGM FP inh 92.7, FadD28 binding 135.4
COc1ccc(-c2sc3ccc(N4CCOCC4)cc3c2C#CCCO)cc1	none
CCc1nc2ccc(C(=O)N3CCN(S(=O)(=O)CC)CC3)cn2c1N(C)Cc1cccs1	none (no result: Rv3671c inh, Mtb bLac sens, UGM FP inh)
CCOc1ccc(NC2OC(C)C(O)C(O)C2O)c([N+](=O)[O-])c1 (configuration not stated)	Mtb FBA inh 112
O=C(O)c1ccc(N/N=C/c2ccc(OC(=O)c3cccc(Cl)c3)cc2)cc1	GDH-TPI inh 31.4
COCCNC(=O)C1(C)CCN(Cc2csc(-c3ccc(Cl)cc3)n2)C1 (configuration not stated)	none (no result: Rv3671c inh, Mtb bLac sens, UGM FP inh)
C1=C(c2ccc(-c3ccccc3)cc2)Nc2ncnn2C1c1ccco1 (configuration not stated)	none (no result: Rv3671c inh, Mtb bLac sens, UGM FP inh)
COc1ccc(/C(O)=C/C(=O)C(=O)Nc2c(C)n(C)n(-c3ccccc3)c2=O)cc1	GDH-TPI inh 34
CC(C)(C)S(=O)(=O)N1Cc2ccc(CO)cc2[C@@H]1CCO	none (no result: Rv3671c inh, Mtb bLac sens, UGM FP inh)
C[C@@H]1Cn2cnc(C(=O)NCC(=O)OC(C)(C)C)c2C(=O)N1	none (no result: Rv3671c inh, Mtb bLac sens, UGM FP inh)
CS(=O)(=O)Nc1ccc(C2=NN(S(=O)(=O)c3ccccc3)C(c3cccs3)C2)cc1 (configuration not stated)	none
CCOc1cccc(/C=C2/NC(=O)N(CC(=O)Nc3cccc(C)c3)C2=O)c1O	none
